Screens deposited in PubChem BioAssay by National Center for Advancing Translational Sciences (NCATS).
Rows were chosen to be rich in hits. Some 7.5% of all compounds tested hit in one or more screens of this group.
SMN2 splice enh – qHTS Assay for Enhancers of SMN2 Splice Variant Expression | 210,000 compounds, 2.8% hits | Potency, µM (doses to about 46.1 µM), without a hit: at the top dose activity change, positive = activation, usual class: activators | HEK293 SMN2-luciferase splicing reporter, luminescence, 30-36 h; also: % of control where 0% means no effect; nearly all actives have a fitted effect of over 55% in size
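HEK293 cells carry an SMN2 minigene-luciferase reporter in which exon 7 inclusion puts luciferase in frame. Cells were seeded at 2000 cells/well, attached for 10-12 hours, then exposed to compounds for 30-36 hours at 37C before ONE-Glo luminescence.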
NPC1 prom act – qHTS Assay for NPC1 Promoter Activators; Huh7 NPC1 promoter luciferase reporter, 24 h; Potency, µM (highest dose often 9.22 µM), inactives show top-dose activation, usual class: activators; 320,000 compounds, 2.4% hits; AID 485313, 2010; also: % of control where 0% means no effect; nearly all actives have a fitted effect of over 60% in size
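Quantitative HTS used a cell-based reporter: Huh7 cells stably bearing the NPC1 promoter upstream of luciferase were treated with compounds for 24 h, and promoter activation was read as luminescence.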
FLuc modulator – qHTS profiling assay for firefly luciferase inhibitor/activator using purifed enzyme and Km concentrations of substrates (counterscreen for miR-21 project) | purified FLuc, Km substrates, luminescence inhibition | Potency, µM (highest dose often 57.5 µM), inactives show at the top dose activity change, negative = inhibition, usual class: inhibitors | 360,000 compounds, 6.9% hits | AID 588342, 2011;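 also: plate controls were vehicle for no effect and reference inhibitor for full effect; nearly all actives have a fitted effect of over 55% in size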
Target sequence (P08659 whole entry, looked up): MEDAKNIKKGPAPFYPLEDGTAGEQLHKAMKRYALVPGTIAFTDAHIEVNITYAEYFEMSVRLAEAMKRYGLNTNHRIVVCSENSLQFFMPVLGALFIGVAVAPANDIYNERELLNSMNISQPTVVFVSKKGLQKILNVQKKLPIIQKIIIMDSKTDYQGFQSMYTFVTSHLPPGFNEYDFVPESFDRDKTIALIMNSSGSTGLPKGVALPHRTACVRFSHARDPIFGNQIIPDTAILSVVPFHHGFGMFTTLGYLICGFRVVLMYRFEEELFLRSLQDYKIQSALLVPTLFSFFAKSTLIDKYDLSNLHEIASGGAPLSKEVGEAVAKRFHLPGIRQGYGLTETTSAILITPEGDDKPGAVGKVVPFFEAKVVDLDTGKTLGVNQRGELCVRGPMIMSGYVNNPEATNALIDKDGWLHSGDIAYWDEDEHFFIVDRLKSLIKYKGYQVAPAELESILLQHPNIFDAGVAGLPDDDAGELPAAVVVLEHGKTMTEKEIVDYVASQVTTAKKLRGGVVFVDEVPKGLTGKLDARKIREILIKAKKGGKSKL
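Purified P. pyralis luciferase, 10 nM final, with Km-level 10 uM D-luciferin and 10 uM ATP in 50 mM Tris acetate pH 7.5, 10 mM Mg acetate, 0.01% Tween-20, 0.05% BSA; 6-point qHTS titration about 60 µM downward; luminescence read.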
Rab9 promoter act – qHTS Assay for Rab9 Promoter Activators; Potency, µM (titrated, usually from 9.22 µM), for the others: at the highest dose activation, negative = inhibition, actives largely listed as activators; 320,000 compounds, 2.8% hits; AID 485297, 2010; Huh7 Rab9 promoter-luciferase reporter, luminescence, 24 h; also: % of control where 0% means no effect; nearly all actives have a fitted effect of over 60% in size
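Huh7 reporter line, Rab9 promoter upstream of luciferase. Compound exposure 24 h at 37 °C in reduced-serum medium with 10% FBS. Read-out: luminescence.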
ELG1 genotox – qHTS screen for small molecules that induce genotoxicity in human embryonic kidney (HEK293T) cells expressing luciferase-tagged ELG1. Potency, µM (doses to about 46 µM), inactives show at the top dose activity change, positive = activation, actives largely listed as activators. HEK293T ELG1-luciferase reporter, luminescence, 16 h. 330,000 compounds, 1.3% hits; also: % of control where 0% means no effect; nearly all actives have a fitted effect of over 60% in size
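Screening used a luciferase reporter fused to human ELG1 in HEK293T cells. Luminescence was read on a CCD plate imager after 16 hr exposure and 30 min ONE-Glo incubation.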
Starred values were filed as active, the others as inactive; u = inconclusive; x = no result given; ! = repeats disagree; [ ] = dose if it differs, or a comment. Calls follow the shape of the dose curve; as a rule, active = well fitted curve in the direction sought with a large enough effect; inconclusive = small, poorly fitted or top-dose-only effect, or another doubt; inactive = no such curve, though single readings can be large; an effect the other way counts as inactive or inconclusive. Potency is read from the fitted curve at half-maximal effect.

SMILES	SMN2 splice enh	NPC1 prom act	FLuc modulator	Rab9 promoter act	ELG1 genotox
COc1ccccc1-n1c(C)cc(/C=C2/C(=N)N3C(=NC2=O)SN=C3S(C)(=O)=O)c1C	-14%	u	0.67µM*	u	u
Cc1ccc(-c2nn[nH]n2)cc1	1%	-5%	u	-2%	1%
COc1ccc(-c2noc(-c3ccc(NCC4CCCO4)c([N+](=O)[O-])c3)n2)cc1OC (configuration not stated)	x	x	0%	x	x
COc1cccc(-n2c(C)nn(CCOc3ccccc3)c2=O)c1	6%	7%	-3%	24%	9%
Oc1ccc2c(c1)oc1cc(O)ccc12	u	-2%	19µM*	0%	11%
O=C(c1cc(COc2ccc(F)cc2F)on1)N1CC2C[C@@H]3CC1C[C@H](C2)C3	x	u	17µM*	u	12%
O=C(O)c1cc(-c2ccccc2)nc(-c2ccccc2)c1	x	1%	2%	-2%	-1%
CC(=O)Nc1ccc(OC(=O)CC2SC(=O)NC2=O)cc1 (configuration not stated)	4%	1%	-4%	-1%	1%
O=C(Nc1ccc2nc(SCC(=O)N3CCCC3)sc2c1)c1ccc(F)cc1	x	x	-3%	x	x
CCC1CCCCN1C(=O)COc1ccc2c(c1)OCO2 (configuration not stated)	x	1%	-1%	4%	8%
O=C(NC(=S)Nc1ccc(N2CCOCC2)cc1)c1cccc(Cl)c1	-8%	1%	-10%	2%	-2%
Cc1cc(NC(=O)Cc2ccccc2)no1	-22%	-3%	2%	-5%	2%
O=C(COC(=O)/C=C/c1ccccc1Cl)Nc1cccnc1Cl	x	x	x	x	-1%
O=C(CSc1nccc(=O)[nH]1)NC1CCCCCCC1	x	x	x	x	1%
O=C(O)c1ccccc1-c1ccccc1C(=O)Nc1ccc(-c2nc3cc(Cl)ccc3o2)cc1	x	1%	15µM*	14%	17%
CCOC(=O)c1c(C)nc(C)c(C(=O)OCC)c1-c1ccccc1	16µM*	4µM*	6µM*	2.2µM*	19%
CCOC(=O)c1sc(NC(=O)C2CC2)cc1C	5%	8%	u	19%	6%
O=C(NC(=O)c1ccccc1)C1=C(N2CCCC2)COC1=O	x	2.2µM*	u	1.3µM*	u
O=C(/C=C/c1ccccc1O)c1ccco1	x	-7%	17µM*	7%	u
CCOC(=O)C1C(=O)C=C(Nc2ccccc2F)CC1c1ccccc1 (configuration not stated)	u	u	17µM*	u	12%
CCOc1ccc(-c2nonc2NC(=O)c2oc3cc(Br)ccc3c2C)cc1	x	x	-19%	x	x
CC(C)c1ccc(NC(=O)N2CCc3ccccc3C2)cc1	13µM*	u	11µM*	4µM*	u
COc1ccc(NC(=O)c2ccc(NC(=O)CSc3nccc(=O)[nH]3)cc2)cc1	x	17%	15µM*	3%	8%
O=C(O)CCC(=O)Nc1ccc(-c2nc3ccc(C(=O)c4ccccc4)cc3[nH]2)cc1	x	0%	11µM*	3%	9%
COc1n[nH]c(C(=O)Nc2nc3ccccc3s2)c1[N+](=O)[O-]	11µM*	u	15µM*	u	16µM*
SMILES	SMN2 splice enh	NPC1 prom act	FLuc modulator	Rab9 promoter act	ELG1 genotox
COc1ccc(OC)c(Nc2ncnc3c2cnn3-c2cccc(Cl)c2)c1	x	x	0%	x	x
Cc1ccc(C(=O)COC(=O)CCC(=O)NC2CCCCC2)cc1C	0%	1%	9.5µM*	2%	-3%
N#C/C(=C\c1ccc(-c2ccc(C(=O)O)cc2)o1)c1nc2ccccc2[nH]1	u	4µM*	9.5µM*	2.5µM*	18%
COc1cc(CNc2ccc(N3CCCC3)cc2)ccc1OCc1ccccc1	59%	16%	6µM*	19%	u
Cc1c(CCC(=O)N2CCC[C@H]2C(=O)O)c(=O)oc2cc3oc4c(c3cc12)CCCC4	x	19%	12µM*	-4%	u
COc1cc(/C=N/Nc2nc3ccccc3s2)cc([N+](=O)[O-])c1O	x	u	11µM*	22%	4%
COc1cc(Cl)c(C)cc1NC(=O)Cn1ncc2c1-c1cc(C)ccc1OC2	-3%	x	-5%	x	x
CC1=NN(C(N)=S)C(=O)C1N=Nc1cccc([N+](=O)[O-])c1 (configuration not stated)	x	3.5µM*	12µM*	u	2%
Cc1cc(C)nc(Nc2nc3ccccc3s2)n1	3.2µM*	u	u	u	u
O=C1NC(=Nc2ccccc2)S/C1=C\c1ccccc1	x	u	u	25%	u
Cc1ccc(CC(=O)NC(C)CCc2ccccc2)cc1 (configuration not stated)	-15%	-1%	0%	2%	0%
Cc1c(N/C=C/C(=O)c2cccs2)c(=O)n(-c2ccccc2)n1C	11%	-3%	u	-4%	4%
CNS(=O)(=O)c1cccc(C(=O)OCC(=O)c2cc(C)n(CC3CCCO3)c2C)c1 (configuration not stated)	x	2.5µM*	1.3µM*	2.8µM*	u
CCOC(=O)c1cc2c(C)n(-c3ccc(C)cc3)c(C)c2ccc1=O	-13%	u	0.38µM*	u	8%
Cc1oc2ncnc(N)c2c1C	16%	-3%	-2%	0%	3%
COc1cccc(C(=O)O/N=C(\N)c2ccc([N+](=O)[O-])cc2)c1OC	u	u	11µM*	10%[1.84 µM]	u
CCc1ccc(NC(=O)c2cc(C(C)C)on2)cc1	1.4µM*	0.89µM*	1.9µM*	0.63µM*	u
O=C(CCN1CCCC1)Nc1ccc(Br)cc1	15%	-3%	6%	-1%	2%
Cc1cccc(-c2noc(CCC(=O)NCc3ccco3)n2)c1	3%	0%	-4%	-1%	5%
COc1ccc(CCNC(=O)CCS(=O)(=O)Cc2ccccc2C)cc1OC	x	0%	-3%	-1%	-2%
Cc1ccc(OCC(=O)NNC(=S)NC(=O)C(C)(C)C)c(Br)c1	-47%	1%	27µM*	5%	4%
O=[N+]([O-])c1cc([N+](=O)[O-])c(Oc2ccccc2F)cc1NN1CCCCC1	x	-4%	0%	-1%	0%
CCOc1cc(/C=N\Nc2nc(-c3ccc(C)cc3)c(NC(C)=O)s2)ccc1O	x	0%	27µM*	-3%	0%
COc1ccccc1N1C(=O)c2ccc(C(=O)Nc3nccs3)cc2C1=O	-3%	-3%	-9%	9%	-1%
COc1ccccc1N1CCN(/N=C/c2cccc(OC)c2OC)CC1	7%	-1%	u	11%	4%
CCCCC(=O)NN(C)c1nc(-c2ccccc2)nnc1C(F)(F)F	-44%	-2%	-3%	0%	-3%
O=C(Nc1ccccc1F)NC1CCCCCCC1	x	u	12µM*	4µM*	u
